24 compounds from PubChem BioAssay (NCATS) can be followed below.

Records with an inconclusive call do not appear. Active and inactive are the calls of the source. Unless noted, calls follow the shape of the dose curve; as a rule, active = well fitted curve in the direction sought with a large enough effect; inconclusive = small, poorly fitted or top-dose-only effect, or another doubt; inactive = no such curve, though single readings can be large; an effect the other way counts as inactive or inconclusive.

The target of experiment [1] is Calcium and integrin-binding protein 1 (Homo sapiens) (UniProt Q99828). As to the kind of experiment: Primary qHTS for Identification of Calcium Integrin Binding Protein 1 (CIB1) Competitor (AID 1508620).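 Also: GST tagged CIB1 binding a fluorescein labelled alphaIIb integrin peptide tracer; top concentration of the series differs between compounds; % is scaled to controls: 0 for no effect and ±100 for the full control effect.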 In outline: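 Fluorescence polarization competition: CIB1-GST (1 uM final) preincubated with compound 15 min at room temperature, then FITC-labeled alphaIIb peptide (100 nM final) added for another 15 min. Polarization read at Ex 480/Em 540.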
Chain of Calcium and integrin-binding protein 1 (Homo sapiens) (Q99828 whole entry, looked up): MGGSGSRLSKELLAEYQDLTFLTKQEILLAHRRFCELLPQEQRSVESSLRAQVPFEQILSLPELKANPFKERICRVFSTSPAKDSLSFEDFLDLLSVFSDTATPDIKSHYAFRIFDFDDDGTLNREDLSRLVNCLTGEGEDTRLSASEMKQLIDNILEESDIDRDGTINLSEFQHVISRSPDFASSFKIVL
(In general: In qHTS, concentration-response curves come from the screen itself.)

Experiment [2] is described as follows: Primary qHTS for inhibitors of nuclear receptor binding SET domain protein 2 (NSD2) in an isogenic RCH-ACV NSD2 p.E1099K mutant (9B) (AID 1645876). Also: nearly all actives have a fitted effect of over 70% in size. As to activity change, negative = viability loss: % is scaled to controls: 0 for no effect and ±100 for the full control effect.
The target in experiment [3] is N-terminal Xaa-Pro-Lys N-methyltransferase 1 (Homo sapiens) (UniProt Q9BV86). As to the kind of experiment: Confirmatory qHTS for Inhibitors of N-terminal methyltransferase 1 (NTMT1): MTaseGlo Assay (AID 1645874).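 Also: luminescence from SAH made as NTMT1 methylates SPKRIA peptide using SAM; 0% = DMSO control and -100% = no-enzyme control; nearly all actives have a fitted effect of over 65% in size.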 In outline: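 NTMT1 (125 nM) preincubated 15 min with compound and 100 uM SAM, then 1 uM SPKRIA peptide added for 30 min at room temperature. SAH detected by MTase-Glo luminescence; normalized to no-enzyme and DMSO controls, fitted to 4-parameter Hill.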
Chain of N-terminal Xaa-Pro-Lys N-methyltransferase 1 (Homo sapiens) (Q9BV86 whole entry, looked up): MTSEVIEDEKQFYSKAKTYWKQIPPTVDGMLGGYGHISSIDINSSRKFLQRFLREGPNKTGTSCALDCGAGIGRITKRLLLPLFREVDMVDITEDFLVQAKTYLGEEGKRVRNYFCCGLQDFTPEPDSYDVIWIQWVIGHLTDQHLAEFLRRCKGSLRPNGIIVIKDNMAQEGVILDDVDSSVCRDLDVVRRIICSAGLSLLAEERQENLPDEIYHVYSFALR

Experiment [4] can be described thus: Primary qHTS for inhibitors of nuclear receptor binding SET domain protein 2 (NSD2) in an RCH-ACV wild type WT cells (2C) (AID 1645877). Also: nearly all actives have a fitted effect of over 70% in size. Also: potency is read from the fitted curve at half-maximal effect. As to activity change, negative = cell killing: % is scaled to controls: 0 for no effect and ±100 for the full control effect.
Experiment [5] concerns the target Cytochrome P450 2C9 (Homo sapiens) (UniProt P11712). In words: Cytochrome P450 family 2 subfamily C member 9 (CYP2C9) small molecule antagonists: luciferase biochemical (cell-free) qHTS assay (AID 1645842; active = well fitted curve in the direction sought with a large enough effect in the repeat runs; an effect the other way counts as inactive or inconclusive; also: nearly all actives have a fitted effect of over 55% in size; also: potency is read from the fitted curve at half-maximal effect; as to activity change, negative = inhibition: % is scaled to controls: 0 for no effect and ±100 for the full control effect). In outline: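 Luminescence, after 20 min with luciferin detection reagent, reflected CYP2C9 turnover during a 1 h NADPH-driven reaction at 37C. Enzyme-substrate mix contained 0.4% bovine serum albumin and was preincubated with compound 10 min at room temperature.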

Experiment [6] addresses Catechol O-methyltransferase (Homo sapiens) (UniProt P21964). In words: Confirmatory Screen for Target Class Profiling of Small Molecule Inhibitors of Methyltransferases (AID 1745852; calls by dose curve). The conditions noted are these: MTase-Glo luminescence, SAH detection, recombinant enzyme; measured here: COMT max response; stronger effect = lower value.
Experiment [7] addresses Guanidinoacetate N-methyltransferase (Homo sapiens) (UniProt Q14353). The description is as above. The following applies: MTase-Glo luminescence, SAH detection, recombinant enzyme; activity change, negative = inhibition: at 57.3 µM (top of the series) unless noted.
In experiment [8] the target is Nicotinamide N-methyltransferase (Homo sapiens) (UniProt P40261). The description is as above. The following applies: MTase-Glo luminescence, SAH detection, recombinant enzyme; measured here: NNMT max response; stronger effect = lower value.
Chain of Nicotinamide N-methyltransferase (Homo sapiens) (P40261 whole entry, looked up): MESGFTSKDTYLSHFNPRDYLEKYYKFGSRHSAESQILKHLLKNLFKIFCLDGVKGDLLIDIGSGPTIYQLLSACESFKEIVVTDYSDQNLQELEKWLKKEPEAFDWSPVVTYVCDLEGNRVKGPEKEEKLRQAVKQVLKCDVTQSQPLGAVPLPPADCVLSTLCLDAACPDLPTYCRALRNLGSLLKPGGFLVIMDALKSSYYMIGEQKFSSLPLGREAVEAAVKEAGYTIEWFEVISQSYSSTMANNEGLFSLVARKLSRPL
Experiment [9] addresses Phenylethanolamine N-methyltransferase (Homo sapiens) (UniProt P11086). The experiment is described as above. The conditions noted are these: MTase-Glo luminescence, SAH detection, recombinant enzyme; measured here: PNMT max response; stronger effect = lower value.

Chain of Cytochrome P450 2C9 (Homo sapiens) (P11712 whole entry, looked up): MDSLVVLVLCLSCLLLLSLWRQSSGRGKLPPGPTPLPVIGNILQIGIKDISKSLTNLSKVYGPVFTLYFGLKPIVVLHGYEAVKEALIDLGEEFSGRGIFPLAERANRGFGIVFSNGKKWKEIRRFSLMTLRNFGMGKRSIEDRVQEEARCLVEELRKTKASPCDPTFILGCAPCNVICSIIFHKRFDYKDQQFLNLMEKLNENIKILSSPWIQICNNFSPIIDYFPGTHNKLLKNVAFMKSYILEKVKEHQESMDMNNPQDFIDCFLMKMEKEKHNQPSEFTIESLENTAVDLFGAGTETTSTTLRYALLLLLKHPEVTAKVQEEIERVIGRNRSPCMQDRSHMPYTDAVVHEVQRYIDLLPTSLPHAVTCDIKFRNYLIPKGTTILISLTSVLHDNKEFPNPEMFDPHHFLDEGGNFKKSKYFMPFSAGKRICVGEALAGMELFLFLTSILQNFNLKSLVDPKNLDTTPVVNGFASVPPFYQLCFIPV
Chain of Catechol O-methyltransferase (Homo sapiens) (P21964 whole entry, looked up): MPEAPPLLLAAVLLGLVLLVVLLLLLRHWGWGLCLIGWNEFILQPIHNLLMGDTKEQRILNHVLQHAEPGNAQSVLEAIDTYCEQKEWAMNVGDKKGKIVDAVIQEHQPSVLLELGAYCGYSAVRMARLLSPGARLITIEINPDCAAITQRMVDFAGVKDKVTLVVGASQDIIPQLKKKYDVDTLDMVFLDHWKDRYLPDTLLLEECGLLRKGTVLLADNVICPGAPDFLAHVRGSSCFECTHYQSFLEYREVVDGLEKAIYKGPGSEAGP
Chain of Phenylethanolamine N-methyltransferase (Homo sapiens) (P11086 whole entry, looked up): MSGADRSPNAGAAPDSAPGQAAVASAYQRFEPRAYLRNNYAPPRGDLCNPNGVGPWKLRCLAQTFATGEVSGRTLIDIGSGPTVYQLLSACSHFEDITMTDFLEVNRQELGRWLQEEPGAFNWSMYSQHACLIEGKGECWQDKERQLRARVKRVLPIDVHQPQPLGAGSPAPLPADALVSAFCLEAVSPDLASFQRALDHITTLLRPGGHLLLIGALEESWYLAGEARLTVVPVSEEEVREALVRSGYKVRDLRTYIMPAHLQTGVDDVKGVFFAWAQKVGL

On to `CC(O)C/C=C/C=C/C(=O)OC1C=C2COC(=O)C2(O)C2(C)CCCC(C)(C)C12` (stereo not given), for which the Potency entry in [1] and in [2] was “inactive” in each case.
`C=C1CCC2C(C)(C)CC(=O)CC2(C)C1CCC(C)CCO` (stereo not given): the Potency entry in experiment [1] and in experiment [2] was “inactive” in each case.
Regarding `C=CC(C)(O)CCC1C(C)(O)CCC2C(C)(C)CCCC21C` (stereo not given), the Potency entry in experiment [1] and in experiment [2] was “inactive” throughout.
As for `C=C1CC[C@@H]2C(C)(C)CCC[C@@]2(C)[C@@H]1CC/C(=C/C(=O)OC)COC(C)=O`, the Potency result in [1] and in experiment [2] was “inactive” each time.
As to `O=C(OCC1=CC(Cl)C(O)C(OC(=O)c2ccccc2)C1O)c1ccccc1` (stereo not given), the Potency entry in experiment [1] and in experiment [2] was “inactive” each time.
For the compound `Cc1ccccc1N1CCN(S(=O)(=O)C[C@]23CC[C@H](C[C@@H]2NC(=O)[C@@H](N)CCS(C)(=O)=O)C3(C)C)CC1`, the Potency result in [1] and in experiment [2] was “inactive” in each case.
In the case of `C/C=C/C=C/C(O)=C1/C(=O)[C@]2(C)C3/C(=C(O)/C=C/C=C/C)C(=O)C4(C)C1[C@]1(C)O[C@@]4(O)[C@@]3(C)O[C@@]12O`, the Potency entry in experiment [1] and in experiment [2] was “inactive” each time.
`O=C(O)c1ccnc2cc(-c3nc4ccccc4n3CCN3CCCCC3)sc12`: the Potency result in [1], in experiment [3], in [2] and in experiment [4] was “inactive” in each case.
With `CC1(C)CC2C3=CCC4[C@@]5(C)CC[C@H](OC6OCC(O)C(OC7OC(CO)C(O)C(O)C7O)C6O)C(C)(C)C5CC[C@@]4(C)[C@]3(C)C[C@H](O)[C@@]2(CO)[C@H](OC(=O)c2ccccc2)C1` (stereo not given in full), the Potency entry in experiment [1] is “inactive”. Also, the activity change, negative = viability loss in [2] is -12.4% [at 9.23 µM] (inactive).
For the compound `CCC(C)C(=O)O[C@H]1[C@@H](O[C@H]2O[C@H](CO)[C@@H](O)[C@H](O)[C@H]2O)O[C@H](CO)[C@@H](O)[C@@H]1O` (stereo not given in full), the Potency result in [1] and in [2] was “inactive” in each case.
Consider `CCC(C)C1NC(=O)C2C(C)CCN2C(=O)C(CC(O)CO)OC(=O)CCNC(=O)C(C)N(C)C(=O)C(C(C)C)N(C)C1=O` (stereo not given), for which the Potency entry in experiment [1] and in [2] was “inactive” throughout.
As for `O=C(Nc1cc(-c2ccccc2)nn1-c1ccccc1F)c1ccc([N+](=O)[O-])cc1`, the Potency result in [1] and in [4] was “inactive” throughout. Besides, the Potency in [5] was 6.74 µM (active).
As for `C=C1C(=O)O[C@@H]2/C=C(\C)CC/C=C(\C(=O)O[C@@H]3O[C@H](CO)[C@@H](O)[C@H](O)[C@H]3O)CC[C@@H]12`, the Potency result in [1] and in experiment [2] was “inactive” throughout.
As for `C=CC1(C)CC=C2C(CCC3C(C)(C(=O)O)CCCC23C)C1` (stereo not given), the Potency entry in experiment [1] and in [2] was “inactive” throughout.
Turning to `CC[C@@H]1[C@H]2CCCCN3C(=O)C[C@H]([C@@H]4[C@H]1OC(=O)[C@H]4C)[C@@H]23`, the Potency result in [1] and in experiment [2] was “inactive” in each case.
In the case of `C[C@@H]1O[C@@H](O[C@H]2[C@H](OC(=O)[C@]34CCC(C)(C)C[C@H]3C3=CCC5[C@@]6(C)C[C@@H](O)[C@@H](O[C@@H]7O[C@H](CO)[C@@H](O)[C@H](O)[C@H]7O)[C@@](C)(CO)C6[C@H](O)C[C@@]5(C)[C@]3(C)CC4)OC[C@H](O)[C@@H]2O)[C@H](O)[C@H](O[C@@H]2OC[C@](O)(CO)[C@H]2O)[C@H]1O[C@@H]1OC[C@@H](O)[C@H](O[C@H]2O[C@H](C)[C@@H](O)[C@H](O)[C@@H]2O)[C@H]1O` (stereo not given in full), the activity change, negative = inhibition in experiment [1] is 5.13% [at 12.4 µM] (inactive). Further, the activity change, negative = viability loss in experiment [2] is -25.2% [at 9.23 µM] (inactive).
For the compound `O=C(NCC(=O)N1CCCC1)Nc1ccc2ccccc2c1`, the Potency entry in experiment [1], in experiment [5], in [2] and in [4] was “inactive” throughout. For the same compound, the activity was 1.31% in experiment [6], -23% in experiment [8] and -8.32% in experiment [9]. In experiment [7], the activity change, negative = inhibition was -10.4%.
As to `C/C(=C\CC[C@H](CO)[C@@H]1CC[C@]2(C)C3=C(CC[C@@]12C)[C@@]1(C)CCC(=O)C(C)(C)C1CC3)C(=O)O` (stereo not given in full), the Potency entry in experiment [1] and in experiment [2] was “inactive” each time.
Regarding `COc1c(C)c(OCC=C(C)C)cc2c1COC2=O`, the Potency result in experiment [1] and in [2] was “inactive” in each case.
With `COc1ccc(NC(=O)c2ccc(-c3ccc(C(N)=O)cc3C)cc2)cc1N1CCN(C)CC1`, the Potency entry in experiment [1] and in experiment [5] was “inactive” in each case. The Potency in experiment [4] is 14.5 µM (active).
In the case of `CC(C)c1cc2c(c(O)c1O)[C@@]13CCCC(C)(C)C1[C@@H](O)[C@@H]2OC3=O` (stereo not given in full), the Potency result in experiment [1] and in experiment [3] was “inactive” each time. The values for the activity in experiment [6], in [8] and in [9] were -82.4%, -4.78% and -0.254%, respectively. Also, the activity change, negative = inhibition in [7] was -4.37%.
`COc1cc(O[C@@H]2O[C@H](CO[C@H]3OC[C@](O)(CO)[C@H]3O)[C@@H](O)[C@H](O)[C@H]2O)cc(OC)c1O`: the Potency entry in experiment [1], in [2] and in experiment [4] was “inactive” in each case.
As to `CC1(C(=O)O)CCCC2(C)C3CC4C5CC3(CCC12)CC45C` (stereo not given), the Potency result in experiment [1], in experiment [2] and in [4] was “inactive” in each case.
In the case of `C[C@@H]1O[C@@H](O[C@H]2[C@H](O)[C@@H](O)[C@H](OC[C@H]3O[C@@H](OC(=O)[C@]45CCC(C)(C)C[C@H]4C4=CCC6[C@@]7(C)C[C@@H](O)[C@H](O)[C@@](C)(CO)C7[C@H](O)C[C@@]6(C)[C@]4(C)CC5)[C@H](O)[C@@H](O)[C@@H]3O)O[C@@H]2CO)[C@H](O)[C@H](O)[C@H]1O` (stereo not given in full), the Potency entry in [1] was “inactive”. In addition, the outcome in [2] is “inactive [at 9.23 µM]”. The activity change, negative = cell killing in [4] is 0.947% [at 9.23 µM] (inactive).
